# Experimental data from article PMC4336329 (PLoS ONE, 2015).
# The campaign covered roughly 310,000 compounds. About 14,000 (4.5%) showed an effect of 50% or more. The effect is printed as a negative number. This is one part of a sample in which strong results are shown more often than they occur.
# Target: human ether-à-go-go-related gene (hERG) potassium channel (human, UniProt Q12809)
# Experiment: primary screen, population patch clamp on CHO cells stably expressing hERG; higher = less effect of the substance
# 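Also: peak tail current of the secondary pulse compared with the same well before compound.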
# Sequence of human ether-à-go-go-related gene (hERG) potassium channel (Q12809 whole entry, looked up): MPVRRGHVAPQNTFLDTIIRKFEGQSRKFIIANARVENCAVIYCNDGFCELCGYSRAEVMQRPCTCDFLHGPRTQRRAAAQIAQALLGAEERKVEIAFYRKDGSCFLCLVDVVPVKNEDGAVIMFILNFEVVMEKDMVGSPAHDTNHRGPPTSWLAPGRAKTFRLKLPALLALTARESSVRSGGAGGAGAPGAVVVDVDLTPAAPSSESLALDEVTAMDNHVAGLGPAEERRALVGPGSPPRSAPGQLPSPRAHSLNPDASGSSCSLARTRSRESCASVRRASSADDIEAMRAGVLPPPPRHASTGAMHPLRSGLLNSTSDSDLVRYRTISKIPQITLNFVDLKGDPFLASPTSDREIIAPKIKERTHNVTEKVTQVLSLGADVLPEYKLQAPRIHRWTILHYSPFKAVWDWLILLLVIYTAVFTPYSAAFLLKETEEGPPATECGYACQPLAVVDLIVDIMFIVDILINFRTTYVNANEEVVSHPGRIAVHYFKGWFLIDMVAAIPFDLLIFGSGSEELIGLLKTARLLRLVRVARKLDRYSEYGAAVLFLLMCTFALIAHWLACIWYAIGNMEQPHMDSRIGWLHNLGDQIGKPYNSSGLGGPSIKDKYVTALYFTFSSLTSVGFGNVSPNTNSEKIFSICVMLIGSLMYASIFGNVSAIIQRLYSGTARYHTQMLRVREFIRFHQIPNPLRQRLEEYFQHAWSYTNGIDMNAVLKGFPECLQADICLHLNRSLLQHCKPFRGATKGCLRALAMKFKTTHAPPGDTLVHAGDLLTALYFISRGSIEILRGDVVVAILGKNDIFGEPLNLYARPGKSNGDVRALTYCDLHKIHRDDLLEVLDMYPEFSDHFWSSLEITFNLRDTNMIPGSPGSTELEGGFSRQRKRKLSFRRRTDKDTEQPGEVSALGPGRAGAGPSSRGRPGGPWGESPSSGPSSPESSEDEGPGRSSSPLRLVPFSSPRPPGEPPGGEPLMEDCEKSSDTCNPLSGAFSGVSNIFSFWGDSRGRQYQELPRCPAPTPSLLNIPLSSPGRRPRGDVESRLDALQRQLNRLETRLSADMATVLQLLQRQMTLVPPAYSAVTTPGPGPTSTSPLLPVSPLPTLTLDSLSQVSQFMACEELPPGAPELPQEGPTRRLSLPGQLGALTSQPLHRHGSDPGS
row,SMILES,"hERG current change (%, negative = inhibition) at 10uM [%]"
1,Cc1ccc(C(=O)N(Cc2nnc(-c3ccc(Cl)cc3)o2)C2CC2)o1,-32.6
2,O=C(Nc1ccccc1C(=O)Nc1ccccn1)c1ccc([N+](=O)[O-])cc1,-18
3,O=C(c1ccc2c3c(cccc13)CC2)C1CCCN(Cc2ccncc2)C1 (stereo not shown),-51.5
4,COc1cccc(CN2CCN(C(=O)c3cccc4ccccc34)CC2)c1.O=C(O)C(=O)O,-12
5,COc1cc(OC)cc(C(=O)Nc2ncn[nH]2)c1,7.31
6,CN1CCN(S(=O)(=O)c2cccc(C(=O)N3CCN(c4ccccc4F)CC3)c2)CC1,-0.195
7,Cc1nonc1NC(=O)OC1CCCCC1,1.97
8,O=C(Nc1cccc2ncccc12)c1cccnc1,14.5
9,CC1CC(c2ccccc2)n2nc(N3C(=O)c4ccccc4C3=O)nc2N1 (stereo not shown),12.4
10,CN1CCN(S(=O)(=O)c2ccc(CNC(=O)c3ccccc3)s2)CC1,23.1
11,Cc1ccc(C(=O)N/C(=C\c2cccs2)C(=O)NCC2CCCO2)cc1C (stereo not shown),6.35
12,COc1ccccc1/C=C/CN1CCOCC1,-3.9
13,COc1nccc(C(F)(F)F)c1C(=O)NC(=O)Nc1ccccc1,-8.51
14,O=[N+]([O-])c1ccc(N2CCSCC2)cc1,-10.4
15,O=C(Nc1ccccn1)C1(c2cccs2)CCOCC1,8.48
16,Cl.OC(COCCC12CC3CC(CC(C3)C1)C2)CN1CCCC1 (stereo not shown),-30.3
17,Cc1cccc(NC(=O)c2cc(NC(=O)c3ccco3)ccc2Cl)n1,-29.1
18,O=[N+]([O-])c1ccc(Nc2ccc(Cl)cc2)nc1,21.7
19,O=C(Cc1ccccc1)NN1C(=O)C2C3C=CC(C3)C2C1=O (stereo not shown),12.4
20,CCOC(=O)C1(CCOc2ccccc2)CCN(Cc2ccc(OC)c(COC)c2)CC1,-80.2
21,Cc1ccc(C2CC(=O)C(C=NCCN3CCN(C(=S)Nc4ccc(F)cc4)CC3)=C(O)C2)cc1 (stereo not shown),-58.6

row,SMILES,"hERG current change (%, negative = inhibition) at 10uM [%]"
1,CCN(CC)c1ccc(-n2c(C)cc(C=O)c2C)cc1,6.33
2,Cc1cccc(Cn2c(N3CCN(C)CC3)nc3c2c(=O)[nH]c(=O)n3C)c1,-50.7
3,Cc1nc(N2CCOCC2)c2c(C)c(C(=O)Nc3ccc(C(F)(F)F)cc3)sc2n1,-34.9
4,CCOC(=O)c1ccc(NC(=O)COc2ccc(CNC3CCCCC3)cc2OC)cc1,-26
5,COC(=O)C1C(=O)CC(C)(O)C(C(=O)OC)C1/C=C/c1ccccc1 (stereo not shown),-15.6
6,COc1ccc(-c2csc(NC(=O)CSCC(=O)Nc3cc(C)on3)n2)cc1OC,1.07
7,CC(C)n1c(N2CCN(C(=O)Nc3ccccc3)CC2)nc2ccccc21,-14.6
8,Cc1cc2oc(=O)cc(CN3CCOCC3)c2cc1O,-22.6
9,O=c1cc(CO)occ1OCc1c(F)cccc1Cl,9.21
10,O=C(c1cccs1)N1CCN(c2nc3ccccc3s2)CC1,0.757
11,CCc1ccc2ncc(C(=O)c3ccccc3)c(N3CCOCC3)c2c1,-45.7
12,CCOC(=O)c1ccc(NC(=O)COc2ccccc2CNCCc2ccccc2)cc1.Cl,-79.3
13,CN1CCN(S(=O)(=O)c2ccc(NC(=S)NC(=O)C(C)(C)C)cc2)CC1,1.03
14,N=c1c(-c2nc3ccccc3[nH]2)cc(C(=O)c2cccs2)nn1-c1ccc(Cl)cc1,8.51
15,COC(=O)c1cscc1NC(C)=O,20.7
16,NC(=O)CCN1CCN(Cc2nc(C(c3ccccc3)c3ccccc3)no2)CC1,-25.6
17,O=C(NC1CS(=O)(=O)CC1NCc1ccco1)c1ccccc1 (stereo not shown),2.09
18,CN(C)CCNC(=O)c1ccc2c(c1)NC(=O)c1ccccc1S2,17.3
19,COc1ccc(CNC(=O)CCC(=O)N2CCN(S(=O)(=O)c3ccc(Cl)cc3)CC2)cc1,22.3
20,Cc1ccc(C)c(N2CCN(CCCNC(=O)Cn3cccc3C(=O)c3ccccc3C)CC2)c1,-74
21,CCN1CCN(c2ccc(S(=O)(=O)N3CCCCC3)cc2NC(=O)Cc2ccc(Cl)c(Cl)c2)CC1,-48.5

row,SMILES,"hERG current change (%, negative = inhibition) at 10uM [%]"
1,COc1cc(/C=C/c2cc[n+](C)cc2)ccc1OCC(=O)Nc1ccc(Cl)c(Cl)c1.[I-],-5.84
2,N#CC1(NC(=O)CN2C(=O)NC(c3ccccc3)(c3ccccc3)C2=O)CCCC1,-55
3,CCc1nc(CN2CCN(Cc3ccc(F)c(F)c3)C(CCO)C2)c(C)[nH]1 (stereo not shown),14.2
4,COc1ccc(CN2CCN(C(=O)c3ccco3)CC2)cc1,-12.3
5,O=C(NCCc1c[nH]c2ccccc12)/C(=C\c1ccco1)NC(=O)c1ccco1,-21.3
6,O=C(Nc1cccc(Cl)c1)OCc1cn(-c2ccc(Cl)cc2)nn1,1.69
7,COc1ccc(/C=N/N=C/c2c[nH]c(=O)c(C#N)c2Nc2ccccc2)cc1,5.81
8,CCC(=O)N1CCN(c2nc(C)nc3sc(C)c(C)c23)CC1,-62
9,C(=N\Nc1nc(-c2ccccc2)cs1)/c1cccs1,18.5
10,CCS(=O)(=O)Nc1cccc(C2=NN(S(C)(=O)=O)C(c3cccs3)C2)c1 (stereo not shown),-11.1
11,CCC(Sc1nc2n[nH]c(C)c2c(=N)n1-c1cc(Cl)ccc1C)C(=O)N1CCOCC1 (stereo not shown),-0.58
12,Cl.O=C(NN1CCN(Cc2ccccc2)CC1)c1ccc(N2CCOCC2)c([N+](=O)[O-])c1,-66.6
13,CCN1CCCC1CNC(=O)Cn1ncc2c(=O)oc3ccc(C)cc3c21 (stereo not shown),-2.33
14,CN(CCCC(=O)Nc1ccc(OC(F)F)cc1)S(=O)(=O)c1ccc(F)cc1,-71.3
15,CC(=O)O[C@H]1CC[C@@]2(C)C(CCC3C2CC[C@]2(C)OC(=O)CCC32)C1 (stereo partly shown),-10.7
16,O=C(NCCc1c[nH]c2ccccc12)/C(=C/c1cccnc1)NC(=O)c1ccco1,-64.7
17,CCCCCCn1c(CN2CCCCC2CC)nc2c1c(=O)n(C)c(=O)n2C (stereo not shown),-51.9
18,O=C1CCC2S/C(=C/Nc3ccc(C(F)(F)F)cc3)C(=O)N12 (stereo not shown),-52.2
19,O=C(CN1CCN(Cc2ccccc2)CC1)Nc1ccccc1-c1ccccc1,-89.8
